According to PubChem BioAssay AID2315 (National Center for Advancing Translational Sciences (NCATS), 2010):
Values joined by “and” are separate entries in the source; they are usually repeats but may differ in a detail not shown here. Equal entries are not always repeated. About 27,000 (9.3%) of roughly 290,000 compounds were called active. For the sample, actives were picked, then their nearest neighbours and some compounds at random. Unmarked numbers belong to inactive results. Cut-off read from the data, not from the text of the source: active = inhibition mostly above about 28% (no sharp cut-off); inactive = mostly below about 43%.

assay: A qHTS for Small Molecule Inhibitors of Shiga Toxin; details: Vero cells, Shiga toxin protein synthesis inhibition reporter; at 38.7 µM, active compounds read high; note: 0% is about no effect

| SMILES | inhibition |
| --- | --- |
| O=C(Nc1nnc(C2CC2)s1)C1=NN(C2CCS(=O)(=O)C2)C(=O)CC1 (configuration not stated) | -18% |
| CCOC(=O)c1cccc(NC(=O)CN2C(=O)C3CC=CCC3C2=O)c1 (configuration not stated) | -2.13% |
| O=C(COC(=O)c1ccc(O)cc1)Nc1nccs1 | 28% |
| CC(=O)NS(=O)(=O)c1ccc(NC(=O)C2C3C=CC(C3)C2C(=O)O)cc1 (configuration not stated) | -8.78% |
| Cc1ccc(C(=O)CSc2ccccc2C(=O)O)cc1 | 39.6% |
| Cc1nnc2sc(-c3ccco3)nn12 | -4.02% |
| COc1ccc(CNc2c(CO)cnc3c2cnn3C)cc1 | -11.4% |
| Cc1cc(NC(=O)Nc2ccc(Cl)cc2)n(-c2ccccc2)n1 | 15.7% |
| Cc1ccc2c(N)c(C(=O)c3ccccc3)sc2n1 | 87.1% (active) |
| COc1ccc(C)cc1Nc1nc(C)nc2c1oc1ccccc12 | 2.95% |
| Cc1cccc2nc(CNc3ccc(F)cc3)cn12 | 66.5% (active) |
| O=C(NCC1CCCO1)c1cc(-c2ccccc2)nc2ccccc12 (configuration not stated) | 15% |
| CC(C)C(=O)Nc1cccc(C(=O)Nc2ccc3c(c2)OCO3)c1 | 143% (active) |
| Cc1occc1C(=O)NC1CCCN(Cc2ccc(CC(C)C)cc2)C1 (configuration not stated) | -8.21% |
| CCc1c(C)nc2cc(C)[nH]n2c1=O | 0.52% |
| CSC(=S)N/N=C/c1c[nH]c2ccccc12 | 18.5% |
| Cc1ccccc1-n1cc(CNC(=O)C2CCC(=O)N(C3CC3)C2)cn1 (configuration not stated) | 21.3% |
| Cc1ccc(F)c(NC(=O)CCc2ccccc2)c1 | 70.1% (active) |
| O=C(Nc1ccccc1Cl)Nc1cccc2cccnc12 | 40.9% (active) |
| COc1ccccc1-c1cc(C(=O)N2CCCCC2)no1 | 102% (active) |
| Cc1ccc2cc(C#N)c(SCC(=O)NCC3CCCO3)nc2c1C (configuration not stated) | -7.12% |

| SMILES | inhibition |
| --- | --- |
| O=C(COCc1cc(-c2ccc3c(c2)OCO3)on1)N1CCN(c2cccc(Cl)c2)CC1 | 4.57% |
| NC(=O)c1oc2ccccc2c1NC(=O)CS(=O)(=O)c1ccccc1 | 12.2% |
| O=C(NCc1ccccc1)C1CCN(C(=O)Cc2ccccc2)CC1 | -23.8% |
| O=C(Nc1ccc(S(=O)(=O)N2CCCCCC2)cc1)c1c(F)cccc1F | 22.1% |
| CCc1ccc(CN(C)C(=O)C2CCC(=O)N(Cc3cccc(OC)c3)C2)nc1 (configuration not stated) | 22.8% |
| CCS(=O)(=O)Nc1ccc(C(=O)NCCSc2ccccc2)cc1 | 79.2% (active) |
| COc1ccc(-c2csc(Nc3ccc(O)cc3)n2)cc1 | 92.3% (active) |
| O=C(Nc1ccccc1)Nc1ccc(C(F)(F)F)cn1 | 53% (active) |
| Cc1ccc(O)c(NC(=O)COc2cc(C)ccc2C)c1 | -27.8% |
| O=C(NCCCN1CCCC1=O)C(=O)NCC1OCCN1S(=O)(=O)c1ccc(Br)cc1 (configuration not stated) | 22.9% |
| Cc1cccc(C(=O)Nc2nnc(Cc3c[nH]c4ccccc34)s2)c1 | -6.89% |
| Cc1ccc(F)c(NC(=O)CCOc2ccccc2C)c1 | 2.89% |
| CCCCC(CCC(=O)Nc1ccc(C(=O)OCC)cc1)C(=O)O (configuration not stated) | -3.77% |
| COCCNC(=O)c1ccc(S(=O)(=O)c2ccc(Cl)cc2)c(NC(C)=O)c1 | -11.4% |
| COc1ccc(NS(=O)(=O)c2cccc3nsnc23)cc1Cl | -3.74% |
| COCCCNc1nc2c(-c3cccc(C)c3)nnn2c2ccc(Cl)cc12 | 9.32% |
| CC(C)c1c(C(=O)N/N=C/c2ccccc2C(=O)O)nnn1-c1nonc1N | 0.546% |
| CSc1ccc(NC(=O)/C=C/C(=O)O)cc1 | 18.3% |
| CCCCn1c(-c2cccc(C)c2)nc2cc3[nH]c(=O)c(C(C)C)nc3cc21 | 9.49% |
| O=C(O)c1ccccc1-c1ccccc1C(=O)NCCc1ccccc1 | 23.5% |
| O=C(O)Cc1sc(-c2ccccc2)nc1-c1cccs1 | 47.2% |

| SMILES | inhibition |
| --- | --- |
| O=C(COc1ccc([N+](=O)[O-])cc1)Nc1cccc(C(=O)Nc2ccccc2C(=O)O)c1 | -17.8% |
| Cc1ccc(N(Cc2cc(=O)[nH]c3ccccc23)C(=O)CCl)cc1 | -5.41% |
| O=C(N/N=C/c1ccccn1)c1cccnc1 | 39.2% (active) |
| COc1ccc(C2=NOC3(CC(=O)N(c4ccc(C)cc4)C3=O)C2)cc1 (configuration not stated) | 36.5% |
| Fc1ccccc1N=C1Nc2cccc3cccc1c23 | 59% (active) |
| O=C(Nc1ccc([N+](=O)[O-])cc1)C1CC12CCC2 (configuration not stated) | 76.1% (active) |
| O=C(CSc1ncn[nH]1)Nc1nc(-c2cccc([N+](=O)[O-])c2)cs1 | 8.25% |
| Cc1ccc(NC(=O)COC(=O)C2C3CC4OC(=O)C2C4C3)cc1Cl (configuration not stated) | 17.4% |
| COc1ccc(N(C)C(=O)CCS(=O)(=O)c2cccc3nsnc23)cc1 | -7.02% |
| COc1ccc(C(=O)N2CCCCC2C(=O)Nc2ccc(-n3nc(C)cc3C)cc2)o1 (configuration not stated) | -7.96% |
| Cc1ccc(N2CC(C(=O)Nc3ccc(S(=O)(=O)N4CCCC4)cc3)CC2=O)cc1C (configuration not stated) | -5.32% |
| O=C(CCl)N(Cc1cccc([N+](=O)[O-])c1)c1cccc(Cl)c1 | -27.9% |
| C[C@@H]1O[C@@H](OC[C@H]2O[C@@H](Oc3cc(O)c4c(c3)O[C@H](c3ccc(O)c(O)c3)CC4=O)[C@H](O)[C@@H](O)[C@@H]2O)[C@H](O)[C@H](O)[C@H]1O | -8.25% |
| CCOc1cc(/C=N/Nc2cc(C)nc3ccc(C)cc23)ccc1O | 16.6% |
| CCc1ccc(N(C(=O)c2csnn2)C(C(=O)NC2CCCCC2)c2cccnc2)cc1 (configuration not stated) | 2.03% |
| CN(Cc1ccccc1)C(=O)CSc1nc2ccccc2[nH]1 | 70.2% (active) |
| Cc1cc2nc(C)n(CCCNC(=O)Nc3ccccc3)c2cc1C | 9% |
| CN1CCN(C(=O)c2ccccc2NC(=O)COc2ccccc2Cl)CC1 | 30.2% (active) |
| Cc1nc(CN(C)C(=O)CC2C(=O)NCCN2Cc2ccc(F)cc2)cs1 (configuration not stated) | -21.9% |
| Cc1ccc(CNC(=O)C2(C(F)(F)F)C/C(=C\Cc3ccccc3)CCCO2)o1 (configuration not stated) | -4.26% and 0.0699% |
